aSyn 5UTR act = Activators via SNCA 5'UTR binding, MLPCN; activity score, % (tested at 7.5 µM), hits read low; 300,000 compounds, 7.1% hits; AID 1814, 2009; alpha-synuclein 5'UTR reporter, activators screen; in the data active = activity score below about -60%
Hits are given with their value; - = inactive. The full list was thinned out, with hits kept by preference.

SMILES	aSyn 5UTR act
CN(c1nc(-c2ccc(Br)cc2)cs1)C1CCS(=O)(=O)C1 (configuration not stated)	-111.9
O=C(Nc1ccc(Cl)cc1)ON=C1CCCC1	-75
CCc1nccn1CCC(=O)N1CCCC(N2CCN(c3cccc(Cl)c3)CC2)C1 (configuration not stated)	-67.2
COc1ccc(/C=N/NC(=O)c2cccs2)c2ccccc12	-61.6
O=C(CSc1ccccc1)Nc1ccc2sccc2c1	-77.9
O=C(Nc1cccc2cccnc12)c1cc(F)c(F)cc1Cl	-74
Cc1ccc(N2C(=O)NC3(CCCCC3)C2=O)cc1	-64.0
Cc1ccc(NC(=O)OCc2cccs2)cc1	-190.6
O=C(/C=C/c1cccc(O)c1)c1ccc(N2CCOCC2)cc1	-182
Cc1nc2ncccn2c1-c1csc(Nc2ccc(N(C)C)cc2)n1	-
CC(=O)n1cc(/C=N/NC(=O)c2ccc(Cl)cc2)c2ccccc21	-69.1
Cc1cccc(NC(=O)c2ccc(C)c(S(=O)(=O)N3CCCCC3)c2)n1	-116
CC(=O)c1c(C)[nH]c(C(=O)OCc2ccc(F)cc2Cl)c1C	-68.3
O=C(Nc1ccccc1O)c1ccc([N+](=O)[O-])cc1	-70
CNc1ncc(C(=O)c2ccc(Cl)c(Cl)c2)s1	-149
O=C(Nc1ccc2c(c1)OCO2)N1CCCC1	-88.1
Cc1ccc(COc2ccc(-c3nnco3)cc2)cc1	-118
CC(=O)Nc1ccc(C(=O)Cn2nnc3ccccc3c2=O)cc1	-66
Cc1nc(-c2ccc(NC(=O)c3ccco3)cc2)cs1	-
COc1cccc(-c2nc3sc4c(c3c(=O)[nH]2)CCCCC4)c1	-267
CN(C)CCSc1nnc(-c2ccccc2)o1	-71
COc1ccccc1CCCNC(=O)C1CCC(=O)N(Cc2ccccc2F)C1 (configuration not stated)	-130.4
CSc1nsc(SCC(=O)Nc2nc3ccc(C)cc3s2)n1	-84
O=C1/C(=C\c2ccc3c(c2)OCO3)CCC/C1=C/c1ccc2c(c1)OCO2	-93.5
O=C(NN=C1CCCCCC1)c1c[nH]c2ccccc12	-77
SMILES	aSyn 5UTR act
CC1(C)N=C(N)N=C(N)N1c1ccccc1	-
COc1cc(/C=N/n2c(C)n[nH]c2=S)ccc1OCc1ccc(F)cc1	-114.5
O=C(Nc1nc2c(s1)CCCC2)c1cccnc1	-163.9
O=C(Nc1ccccc1)c1ccc(-c2ccc(Br)cc2)o1	-93
CC(C)NC(=O)N1CCCN(c2nc3ccc(Cl)cc3s2)CC1	-62
O=C(Sc1cccc2cccnc12)c1ccccc1Br	-242
COc1ccc(C(=O)N/N=C(/C)c2cccc(NC(=O)c3ccccc3F)c2)cc1	-79
COc1cccc(NC(=O)c2sc3nc4n(c(=O)c3c2C)CCC4)c1	-113
CSc1cccc(NC(=O)Nc2ccccc2)c1	-111.4
Cc1nn(-c2ccc(F)cc2)c2sc(C(=O)N3CCCCCC3)cc12	-84
CN(Cc1ccccc1)C(=O)C(C(=O)c1ccc(F)cc1)n1cc(Cl)ccc1=O (configuration not stated)	-67
COc1ccc(/C=C/C(=O)Nc2ccc(-n3nncc3-c3ccc(OC)c(OC)c3)cc2)cc1OC	-
CC(=O)OCC(=O)N1N=C(c2ccc3ccccc3c2)CC1c1ccccc1 (configuration not stated)	-106
O=C(N/N=C/C(Br)=C/c1ccccc1)C1CC1	-195.2
CC(c1ccccc1)c1nnc(NC(=O)c2ccc3c(c2)OCO3)s1 (configuration not stated)	-139
CCc1ccc2nc3nc(C)cc(C)c3c(N)c2c1	-391
CCCc1ccc(Oc2cc(Cl)nc(N)n2)cc1	-149.3
CN(C(=O)Nc1cnc2ccccc2c1)c1ccccc1	-89
CCOC(=O)C1CCN(C(=O)/C=C/c2ccc3c(c2)OCO3)CC1	-74
Nc1cc2nc[nH]c2cc1N	-100.1
CCN(CC)c1ccc(/C=N/NC(=O)c2c(Cl)cnn2C)c(O)c1	-
COc1nc(N/N=C/c2ccc(-c3ccccc3[N+](=O)[O-])o2)nc(N2CCOCC2)n1	-105.1
CC1CCN(c2oc(-c3cccc4ccccc34)nc2C#N)CC1	-142.4
Fc1ccc(-n2nnc(-c3cccnc3Cl)n2)cc1	-86.4
O=C(Nc1nc(=O)c2ccccc2s1)c1ccc(Cl)cc1	-140
SMILES	aSyn 5UTR act
Cc1ccc(C(=O)NCC(=O)N2CCCC(C(F)(F)F)C2)s1 (configuration not stated)	-62
Cc1ccc(C(=O)/C=C/c2ccc3ncccc3c2)cc1	-68
N#C/C(=N\Nc1cccc(C(F)(F)F)c1)C(=O)c1ccsc1	-108.7
Cc1ccc(C(=O)NCC(=O)Nc2cc(C)ccn2)cc1	-65.8
Cc1cccc(N=c2oc3cc(O)ccc3cc2C(N)=O)c1	-77
Cc1ccc(OCC(=O)c2cc(C)n(C3CC3)c2C)c([N+](=O)[O-])n1	-94
Cc1ccccc1OCC(=O)NC1CCCCCCC1	-65.4
C/C(=C\C(=O)c1ccc(C)o1)Nc1ccc2c(c1)OCO2	-170
Nc1ccc2c(c1)sc1ccccc12	-148
COc1cc(OC)cc(C(=O)Nc2ccccc2C(=O)N2CCCC2)c1	-123
Cc1cc(C)nc(SCC2COc3ccccc3O2)n1 (configuration not stated)	-70.8
O=[N+]([O-])c1cc(/C=N/N/C(=N/c2ccccn2)c2ccccn2)ccc1O	-91
CCCCc1ccc(NC(=O)Nc2cnccn2)cc1	-98.3
Oc1[nH]c2ccccc2c1C=Nc1ccc2c(c1)OCCO2	-76
O=C(NCc1cccs1)c1noc2c1CCCCC2	-144
C=CCSc1nnc(-c2sc(-c3ccccc3)nc2C)n1C	-63.8
S=C(Nc1ccc2nsnc2c1)N1CCCC1	-133.0
COc1cccc(-c2cc(C(=O)Nc3ccc4c(c3)OCO4)no2)c1	-66
O=C(Nc1ccc(Cl)cc1)c1ccc(Br)cc1F	-123
Cc1cccc(NC(=O)c2ccc([N+](=O)[O-])s2)n1	-88.3
COc1cc2nc(CN(C)Cc3ccc(OC)c(OC)c3OC)[nH]c(=O)c2cc1OC	-90
O=C(c1cnn(-c2cccc(F)c2)c1)c1ccccc1O	-194.0
CSCc1ccc(C(=O)Nc2ccc(C(N)=O)cc2)cc1	-141
O=C(Nc1nccs1)c1ccc(-c2ccc(Cl)cc2)o1	-207
COc1ccc(C(=O)Nc2cc(OC)c(Cl)cc2OC)cc1	-120
SMILES	aSyn 5UTR act
COc1ccc(OCc2cnc(Cl)s2)cc1	-82
CC(=O)Nc1cccc(/C(C)=N/NC(=O)c2ccc3c(c2)OCO3)c1	-77.7
CC(C)(C)c1ccc(NC(=O)Nc2ccc(OCC(=O)N3CCOCC3)cc2)cc1	-72.3
CC(=O)c1ccc(-c2ccc(C(=O)N3CCN(c4ccc(F)cc4)CC3)o2)cc1	-73
COc1ccc(C(=O)Nc2ccccc2C(=O)N/N=C/c2cccc3ccccc23)cc1	-169
COc1ccccc1C(=O)COC(=O)c1ccccc1O	-104
Cc1ccc(NC(=O)c2ccc3nccnc3c2)c(C)c1	-102
O=C(NC(=S)Nc1cccnc1Cl)c1ccc(F)cc1	-124
CCN(CC)c1ccc(NC(=S)NC(=O)C2CCC2)cc1	-64
COC(=O)C1C(=O)c2c([nH]c(C(=O)OC3CCCCCC3)c2C)CC1C (configuration not stated)	-115.3
NC(=O)c1ccsc1NC(=O)c1ccc(S(=O)(=O)N2CCCC2)cc1	-103
COCc1cc(C)nc2sc(C(=O)Nc3cccc(OC)c3)c(N)c12	-192
O=C(Nc1ccc2nc(C3CC3)n(Cc3ccccc3)c(=O)c2c1)C1CC1	-251.3
COC(=O)c1ccc(NC(=O)Nc2ccc(F)cc2F)cc1	-111
O=C(NCCc1ccccc1)C1=COCCO1	-129
S=C(Nc1ccc2nccnc2c1)N1CCCC1	-86.7
Cc1[nH]c2ccccc2c1/C=N/Nc1cccc(C(=O)O)c1	-101.2
Cc1ccc(OCc2cnc(Cl)s2)c(C)c1	-134
